This passage reports outcome results from PubChem BioAssay (NCATS).

Molecules are shown by their SMILES. Records with an inconclusive call do not appear. Calls of active or inactive are those of the source. Calls follow the shape of the dose curve; as a rule, active = well fitted inhibition curve with a large enough effect; inconclusive = small, poorly fitted or top-dose-only effect; inactive = flat fitted curve, though single readings scatter.

A short description of this experiment: P-glycoprotein substrates identified in KB-8-5-11 adenocarcinoma cell line, qHTS therapeutic library screen (AID 1346987). Also: nearly all actives have a fitted effect of over 65% in size. The following applies: KB-8-5-11 (P-gp overexpressing) viability, CellTiter-Glo, 72 h; series mostly up to 44.5 µM. A digest of the protocol: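 KB-8-5-11, a colchicine-selected P-gp-overexpressing KB-3-1 subline, was grown without colchicine for the assay. Cells were seeded at 500 cells/well, dosed in concentration-response and incubated 72 h at 37 degree C, 5% CO2. Viability was read by CellTiter-Glo luminescence.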
Background: qHTS replaces the single test concentration by a dilution series.
In the case of `CC[C@H](C)[C@H](N)C(=O)O`, the compound was called inactive.
For the compound `C[N+](C)(C)CC(O)CC(=O)[O-]` (stereo not given), the compound was classed as inactive.
For `O=c1[nH]c2cc(C(F)(F)F)c(N3CCOCC3)cc2n(CP(=O)(O)O)c1=O` the value was “inactive”; for `CC(=O)OC[C@H]1O[C@@](COC(C)=O)(O[C@H]2O[C@H](COC(C)=O)[C@@H](OC(C)=O)[C@H](OC(C)=O)[C@H]2OC(C)=O)[C@@H](OC(C)=O)[C@@H]1OC(C)=O`, “inactive”.
For `C/C(=C(\CCO)SS/C(CCO)=C(\C)N(C=O)Cc1cnc(C)nc1N)N(C=O)Cc1cnc(C)nc1N` the value was “inactive”.
For `O=C(NCCCN1CCOCC1)c1ccc(Cl)cc1` the value was “inactive”; for `NCc1ccc(S(N)(=O)=O)cc1`, “inactive”.
Regarding `Cc1c(NC(=O)c2cccnc2)c(=O)n(-c2ccccc2)n1C`, the outcome was inactive.
For `C[N+](C)(C)CC[N+]1(C)Cc2c(Cl)c(Cl)c(Cl)c(Cl)c2C1` the value was “inactive”.
For `O=C1c2ccccc2S(=O)(=O)N1CCCCN1CCN(c2ncccn2)CC1` the value was “inactive”; for `c1ccc2[nH]ccc2c1`, “inactive”.
For `CCCCCCCCCCC(CO)CCCCCCCC` (stereo not given), the compound was called inactive.
For `O=C(O)CCCc1ccccc1` the value was “inactive”.
For `CNc1c2c(nn1C)CCCC2` the value was “inactive”; for `CCCNC(C)C(=O)Nc1c(C)csc1C(=O)OC` (stereo not given), “inactive”.
